Among all 390,000 compounds or so, about 1,400 (0.36%) were called active. A call without a number means that no potency is given here. About 2% were inconclusive and are not listed. The call rests on the fitted dose curve; in most records, active means well fitted inhibition curve with a large enough effect; inconclusive means small, poorly fitted or top-dose-only effect; inactive means no such curve, though single readings can be large or run the other way. For the sample, actives were picked, then their nearest neighbours and some compounds at random.

The results in this text go back to PubChem BioAssay AID588795 (National Center for Advancing Translational Sciences (NCATS), 2011).
Potency means the concentration at half of the fitted maximal effect.

Flap endonuclease 1 (Homo sapiens), sequence (P39748 whole entry, looked up): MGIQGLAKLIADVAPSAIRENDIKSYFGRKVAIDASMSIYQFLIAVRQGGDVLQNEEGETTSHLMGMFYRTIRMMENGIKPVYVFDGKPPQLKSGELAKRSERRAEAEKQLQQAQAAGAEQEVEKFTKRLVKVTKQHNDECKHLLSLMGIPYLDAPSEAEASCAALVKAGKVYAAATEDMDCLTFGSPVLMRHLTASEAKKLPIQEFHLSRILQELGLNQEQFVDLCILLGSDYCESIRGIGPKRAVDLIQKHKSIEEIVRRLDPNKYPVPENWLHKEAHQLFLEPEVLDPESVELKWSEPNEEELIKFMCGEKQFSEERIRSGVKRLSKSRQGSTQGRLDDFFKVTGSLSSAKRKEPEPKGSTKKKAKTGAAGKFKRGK

The target of the assay is Flap endonuclease 1 (Homo sapiens) (UniProt P39748). Description: qHTS Assay for the Inhibitors of Human Flap endonuclease 1 (FEN1). Further: nearly all actives have a fitted effect of over 65% in size. The following applies: Recombinant FEN1 flap cleavage, fluorescence, 15 min; series mostly up to 114 µM. The gist of the method:
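Compounds are tested as a concentration series against 10 nM FEN1; after a 15 min room-temperature preincubation, 50 nM substrate starts cleavage, with plate reads at 0 and 15 min. Normalized responses are fitted by a Hill equation.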
For the compound `C[N+](C)(CCCCCC[N+](C)(C)CCCN1C(=O)c2cccc3cccc(c23)C1=O)CCCN1C(=O)c2cccc3cccc(c23)C1=O`, the Potency was 2.51 µM (active).

Take `COc1ccc(CN(Cc2ccccc2)C(=O)c2ccc(O)cc2)cc1COc1ccc(NC(C)=O)cc1`: the Potency entry was “inactive”. As for `Cc1cccc(NC(=O)COC(=O)c2ccccc2OCc2cccc(Br)c2)c1`, the entry is “inactive”; as for `CCOC(=O)N1CCN(C(=O)CNC(=O)Cc2ccc(Cl)cc2)CC1`, “inactive”. The entry for `CCOC(=O)c1ccc(CS(=O)c2ccc(Cl)cc2)o1` (configuration not stated) is “inactive”. The entry for `COc1cccc(OC)c1C(=O)Nc1ccc2c(c1)n(C)c(=O)n2C` is “inactive”; for `Cc1nc([N+](=O)[O-])cn1CC(=O)Nc1ccc2c(c1)OCO2` it is “inactive”; for `Cc1ccc(C(=O)O)cc1-c1ccc(/C=C2\SC(=O)N(CC(=O)Nc3ccc4c(c3)OCO4)C2=O)o1` it is 39.8 µM (active). In the case of `CNc1ccc(-c2nc(-c3ccco3)no2)cc1[N+](=O)[O-]`, the Potency entry was “inactive”. On to `Cc1cc(C)cc(NC(=O)CSc2nc(=O)n(CCN3CCOCC3)c3c2CCC3)c1`, for which the Potency entry was “inactive”. The entry for `ClC/C=C/C[n+]1ccccc1Cl` is “inactive”; for `O=S(=O)(c1cccc(C(F)(F)F)c1)N1CCN(c2nc(-c3cccs3)nc3ccccc23)CC1` it is “inactive”.

In the case of `CCc1c(C)nc2c(OC)cccc2c1Cl`, the Potency entry is “inactive”.

On to `O=C(COC(=O)c1ccccc1OCCOc1ccccc1)Nc1cccc(Br)c1`, for which the Potency result is “inactive”. The entry for `Cc1ccc(-c2nnc3ccc(SCC(N)=O)nn23)cc1` is “inactive”; for `COc1c(O)cc2oc(-c3ccc(O)c(O)c3)cc(=O)c2c1O` it is 17.8 µM (active); for `CCCCC(CCCC)c1ccc(C=Nc2ccc(/C=C/c3ccnc4ccccc34)cc2)cc1` it is “inactive”.

As to `Cc1csc(NCC(=O)c2c[nH]c3ccccc23)n1`, the Potency result was “inactive”.

For `CSc1n[nH]c(-c2ccco2)n1`, the Potency result is “inactive”. As for `CS(=O)c1ccc(/C=C2\C=Cc3ccccc32)cc1` (configuration not stated), the entry is “inactive”; as for `COc1cc2[nH]c(C)c(CCN3CCN(c4ccccc4)CC3)c2cc1OC`, “inactive”; as for `CCN(CC)N=Nc1cccc(NC(C)=O)c1`, 89.1 µM (active). The entry for `C/C=C/NNC(=O)Cc1ccc(OC)cc1` is “inactive”; for `CN(C)C1=C2C=CC=CC2/C(=C2/C=Cc3ccccc32)C=C1` (configuration not stated) it is “inactive”; for `COc1ccc(C2Nc3ccc(NC(=O)COC(C)=O)cc3C(=O)N2Cc2ccccc2)cc1COc1ccc(NC(C)=O)cc1` (configuration not stated) it is “inactive”.

As to `COc1ccc(OC)c(NC(=O)C2CCCN(S(=O)(=O)c3ccc4c(c3)CCCC(=O)N4)C2)c1` (configuration not stated), the Potency result was “inactive”.

As to `CCCCNC(=O)Cn1c(SCc2cccc(Cl)c2)nc2ccncc21`, the Potency entry is “inactive”. As to `O=C1COc2ccc(-c3csc(-c4ccc(Cl)cc4)n3)cc2N1`, the Potency result is “inactive”. As for `CCCC(=O)N1CCN(c2nc3c(OC)ccc(C)c3s2)CC1`, the entry is “inactive”; as for `S=c1[nH]nc(-c2cc(-c3ccccc3)n[nH]2)n1/N=C/c1c2ccccc2cc2ccccc12`, 39.8 µM (active). As for `COc1ccc(/C=C/c2ccnc3ccccc23)cc1OC`, the entry is “inactive”; as for `CCOc1cc(C(=O)O)ccc1OCCOc1ccccc1`, “inactive”. As for `C#CCOCCOCCOCCNc1nc(N2CCN(C(=O)CCCCCCCCCCNC(=O)Cn3cc(CCCCCN)nn3)CC2)nc(N2CCN(C(=O)CCCCCCCCCCNC(=O)[C@H](CO)n3cc(CCCSC)nn3)CC2)n1`, the Potency was 39.8 µM (active). The entry for `COC(=O)c1ccccc1NS(=O)(=O)c1ccc2[nH]c(=O)[nH]c2c1` is “inactive”. The figure for `CN(C(=O)COC(=O)c1cc(-c2ccco2)nc2ccccc12)C1CCS(=O)(=O)C1` (configuration not stated) is 50.1 µM (active). Consider `Cc1ccc(C)c(N2CCN(CCCNC(=O)Nc3ccc(Cl)cc3)CC2)c1`, for which the Potency entry was “inactive”. Regarding `Cc1cc(-c2n[nH]c(=S)n2/N=C/C(Br)=C/c2ccccc2)n[nH]1`, the Potency result is “inactive”. The entry for `OC[C@@H]1O[C@H](n2cnc3c(SCc4ccccc4)ncnc32)[C@H](O)[C@H]1O` is “inactive”; for `OC(CBr)CN1CCCCC1` (configuration not stated) it is “inactive”. Regarding `Cc1ccc(-c2nn(-c3ccccc3)cc2/C=C2\SC(=S)N(CCCCCC(=O)O)C2=O)o1`, the Potency is 31.6 µM (active). As for `Cc1ccc(-n2ncc3c(NCCCn4ccnc4)ncnc32)cc1Cl`, the entry is “inactive”; as for `O=C1/C(=C\c2ccccc2Cl)SC(=S)N1CCC(=O)N1CCCc2ccccc21`, “inactive”. Consider `COc1cccc(/C=N/Nc2ccc(S(=O)(=O)Nc3ccccc3C(=O)O)cc2[N+](=O)[O-])c1O`, for which the Potency is 79.4 µM (active). The entry for `C#CCOCCOCCOCCNc1nc(N2CCN(C(=O)Cn3cc(CCO)nn3)CC2)nc(N2CCN(C(=O)[C@H](CCCCN)n3cc(CCCC)nn3)CC2)n1` is “inactive”; for `COc1ccc(Cl)cc1NC(=O)CCn1c(=O)c2cccn2c2ccccc21` it is “inactive”. As for `CCOc1ncccc1C(=O)NNC(=O)c1cccc(S(=O)(=O)Nc2ccccc2OC)c1`, the entry is “inactive”; as for `O=C(c1ccco1)N(Cc1cccs1)c1ccc(O)cc1`, “inactive”. On to `COc1cc(OC)c(OC)cc1/C=C1\C=Cc2ccccc21`, for which the Potency entry was “inactive”. Take `CN=C1S/C(=C\c2c(OC)cc(OC)cc2OC)C(=O)N1C`: the Potency result was “inactive”.

As for `O=C1c2ccccc2C(=O)N1c1ccc(S(=O)(=O)N2CCOCC2)c2ccccc12`, the Potency result is “inactive”. The entry for `S=c1[nH]nc(-c2cc(-c3ccsc3)n[nH]2)n1-c1ccccc1` is “inactive”. As for `C(=Nc1ccc(/C=C/c2ccnc3ccccc23)cc1)c1cc2c3c(c1)CCCN3CCC2`, the entry is “inactive”; as for `CN(Cc1ccccc1)c1ccc(/C=C/c2ccnc3ccccc23)cc1`, “inactive”; as for `O=C(Nc1ccccc1)c1ccccc1OCc1ccccc1`, “inactive”. In the case of `CCOc1nc(NCCN2CCOCC2)nc(Nc2ccc(C)cc2)n1`, the Potency entry was “inactive”. On to `CCOc1cccc2c1N[C@@H](c1ccc(C(=O)O)cc1)[C@H]1CC=C[C@@H]21`, for which the Potency was 14.1 µM (active). Consider `Cc1cccc(OP(=O)(Nc2c(C)n(C)n(-c3ccccc3)c2=O)Oc2cccc(C)c2)c1`, for which the Potency entry is “inactive”.

As for `O=C(CSc1nc(=O)n(Cc2cccnc2)c2c1CCC2)Nc1ccc(F)cc1F`, the Potency entry was “inactive”. As for `CCc1ccc(NC(=O)c2sc3nc4c(cc3c2N)CN(CC)CC4)cc1`, the entry is “inactive”; as for `Cc1nc(N=C(N)N)nc2c(C)cccc12`, 35.5 µM (active). The entry for `CC(C)(C)c1ccc(C(=O)C[N+]2(C)CCCc3ccccc32)cc1` (configuration not stated) is “inactive”. The entry for `Cc1[nH]c2ccccc2c1C(=O)C(=O)N(C)c1ccccc1` is “inactive”.

As for `CCOc1ccc(NC(=O)CSc2nnc3c(n2)[nH]c2ccc(S(=O)(=O)N4CCOCC4)cc23)cc1`, the Potency result was “inactive”. Take `CN(C(=O)CCN1C(=O)/C(=C/c2ccccc2F)SC1=S)C1CCS(=O)(=O)C1` (configuration not stated): the Potency result was “inactive”.

Regarding `CC(C)(C)OC(=O)N1CCC(c2c(C(=O)NCc3ccccn3)cnn2-c2ccc(F)cc2)CC1`, the Potency result is “inactive”. As for `Cc1cccc(C2CC(=O)Oc3c2c(=O)n(C)c2ccccc32)c1` (configuration not stated), the entry is “inactive”.

Regarding `CC1(OC(=O)C2CCCC2)C(=O)C=C2C=C(c3ccc(C#N)cc3)OC=C2C1=O` (configuration not stated), the Potency is 20 µM (active). As for `O=C(CCS(=O)(=O)c1ccccc1)N(Cc1cccnc1)c1nc2c(F)cccc2s1`, the entry is “inactive”; as for `CCOC(=O)c1c(Cc2ccc(Cl)cc2)c[nH]c1C`, 89.1 µM (active).

Take `COC(=O)c1ccc2c(c1)N(CC(=O)Nc1ccc(C)c(C)c1)C(=O)c1ccccc1S2`: the Potency result is “inactive”. As for `Cc1ccc(NC(=O)CN2C(=O)C(c3ccc(F)cc3)=NC23CCCCCC3)c(C)c1`, the figure is 89.1 µM (active). As for `COc1cccc2c1C(=O)c1c(O)c3c(c(O)c1C2=O)CC(O)(C(C)=NNC(=O)c1ccc(Cl)c(Cl)c1)CC3OC1CC(N)C(O)C(C)O1` (configuration not stated), the figure is 44.7 µM (active); as for `Cc1cc[n+](C2CCCCC2)cc1`, “inactive”. The entry for `Oc1ccc(Cl)cc1C1C=C(c2ccc3c(c2)OCO3)NC(c2ccc(F)c(Br)c2)N1` (configuration not stated) is “inactive”; for `CCOC(=O)C1Nc2ccc(C(F)(F)F)cc2C2C=CCC12` (configuration not stated) it is “inactive”.

For `O=C(O)c1cccc(N=NN2CCCCCC2)c1`, the Potency result is “inactive”.

With `Cc1ccc(S(=O)(=O)c2c(Nc3cccc(Cl)c3)sc(C(=O)c3ccc4c(c3)OCO4)c2N)cc1`, the Potency result was “inactive”.

Regarding `CN(C(=O)CSc1nc2ccc(NC(=O)COc3ccccc3)cc2s1)c1ccccc1`, the Potency entry was “inactive”.

Take `CCc1nnc(NC(=O)c2cc(S(=O)(=O)N3CCCCC3)ccc2C)s1`: the Potency entry was “inactive”. As for `CCN(CC)c1ccc(/C=C/c2c(C)cnc3ccc(C)cc23)cc1`, the entry is “inactive”; as for `Cc1ccc(S(=O)(=O)N2CCN(c3nc(-n4cnc5ccccc54)nc4ccccc34)CC2)cc1`, “inactive”; as for `O=C(COC(=O)CCCN1C(=O)c2cccc3cccc(c23)C1=O)NC1CCS(=O)(=O)C1` (configuration not stated), “inactive”. The figure for `COc1ccc2[nH]c3c(C)c4cc[n+](C)cc4c(C)c3c2c1` is 2.24 µM (active); for `C#CCOCCOCCOCCNc1nc(N2CCN(C(=O)[C@H](CCC(=O)O)n3cc(CN)nn3)CC2)nc(N2CCN(C(=O)[C@H](CCC(=O)O)n3cc(CN)nn3)CC2)n1` it is “inactive”. As for `OC(Cc1ccc2ccccc2n1)c1ccc(Cl)c(Cl)c1` (configuration not stated), the entry is “inactive”.

On to `COc1cc2nc(C#Cc3nc4cc(OC)c(OC)cc4[nH]3)[nH]c2cc1OC`, for which the Potency entry was “inactive”. `Fc1ccc(-c2ccc(NCCN3CCOCC3)nn2)cc1`: the Potency result is “inactive”. As for `CN(C)c1ccc(/C=C/c2sc3ccccc3[n+]2C)cc1`, the Potency was 50.1 µM (active). As for `CN1CCN(c2oc(-c3ccc(COc4ccc(Cl)cc4)o3)nc2C#N)CC1`, the entry is “inactive”. The entry for `O=C(CN1C(=O)c2cccc3cccc(c23)C1=O)N1CCCCC1` is “inactive”; for `CCc1ccc2nc3sc(C(=O)Nc4nnc(CC)s4)c(N)c3cc2c1` it is 44.7 µM (active); for `COc1ccc(Cn2c(=O)[nH]c3cc(C(=O)N4CCN(C(=O)c5ccco5)CC4)ccc3c2=O)cc1` it is “inactive”. With `O=C(O)C1=C/C(=C/C=[N+]2c3cc(O)c(O[C@H]4OC(CO)[C@@H](O)[C@@H](O)[C@@H]4O)cc3C[C@@H]2C(=O)[O-])C[C@H](C(=O)O)N1` (some centres not stated), the Potency entry is “inactive”. As for `O=C(c1cnn2c1NC(=C1CC1)C=C2C(F)F)N1CCc2ccccc2C1`, the entry is “inactive”; as for `OC(CBr)C[n+]1cccc2cc(Br)ccc21` (configuration not stated), “inactive”. Regarding `CNCCCOc1cc2nc(N3CCCN(C)CC3)nc(NC3CCN(C)CC3)c2cc1OC`, the Potency was 22.4 µM (active). The entry for `Brc1cccc[n+]1Cc1cccc(C[n+]2ccccc2Br)c1` is “inactive”.
